# Experimental data published in the supplement of paper PMC8728848.
# Shown is part of a subset that was picked to be rich in the strongest signals.
# B1: Siglec-E (Mus musculus), Q91Y57 (protein)
# chain: MLLLLLLLLLWGIKGVEGQNPQEVFTLNVERKVVVQEGLCVLVPCNFSYLKKRLTDWTDSDPVHGFWYREGTDRRKDSIVATNNPIRKAVKETRNRFFLLGDPWRNDCSLNIREIRKKDAGLYFFRLERGKTKYNYMWDKMTLVVTALTNTPQILLPETLEAGHPSNLTCSVPWDCGWTAPPIFSWTGTSVSFLSTNTTGSSVLTITPQPQDHGTNLTCQVTLPGTNVSTRMTTRLNVSYAPKNLTVTIYQGADSVSTILKNGSSLPISEGQSLRLICSTDSYPPANLSWSWDNLTLCPSKLSKPGLLELFPVHLKHGGVYTCQAQHALGSQHISLSLSPQSSATLSEMMMGTFVGSGVTALLFLSVCILLLAVRSYRRKPARPAVVAPHPDALKVSVSQNPLVESQADDSSEPLPSILEAAPSSTEEEIHYATLSFHEMKPMNLWGQQDTTTEYSEIKFPQRTAWP
# Legend:
# Assay in all cases: glycan array binding signal (z-score within array); higher = stronger binding
# Conditions in all cases: glycan notation: IUPAC condensed, linker removed
# [1] = target: Fuc(a1-2)Gal(b1-3)[Fuc(a1-4)]GlcNAc(b1-2)Man(a1-3)[Fuc(a1-2)Gal(b1-3)[Fuc(a1-4)]GlcNAc(b1-2)Man(a1-3)]Man(b1-4)GlcNAc(b1-4)GlcNAc
# Summary of the method: (§1)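 The binding signal is a Z-score computed within each array. Data were drawn from 3228 arrays in the Consortium for Functional Glycomics database, restricted to those with a known protein sequence. Scores were averaged over arrays of the same protein sequence at different concentrations or buffers, and over linkers, and negative values can be taken as non-binding.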
# [2] = target: Fuc(a1-2)Gal(b1-3)[Fuc(a1-4)]GlcNAc(b1-2)Man(a1-3)[Fuc(a1-2)Gal(b1-3)[Fuc(a1-4)]GlcNAc(b1-2)Man(a1-6)]Man(b1-4)GlcNAc(b1-4)[Fuc(a1-6)]GlcNAc(b1-4)[Fuc(a1-6)]GlcNAc
# Summary of the method: as §1
# [3] = target: Fuc(a1-2)Gal(b1-4)GlcNAc(b1-2)Man(a1-3)[Fuc(a1-2)Gal(b1-4)GlcNAc(b1-2)Man(a1-6)]Man(b1-4)GlcNAc(b1-4)[Fuc(a1-6)]GlcNAc
# Summary of the method: as §1
# [4] = target: Fuc(a1-2)[Gal(a1-3)]Gal(b1-3)GalNAc
# Summary of the method: as §1
# [5] = target: Fuc(a1-2)[Gal(a1-3)]Gal(b1-3)GlcNAc(b1-3)GalNAc
# Summary of the method: as §1
# [6] = target: Fuc(a1-2)[Gal(a1-3)]Gal(b1-4)GlcNAc(b1-2)Man(a1-3)[Fuc(a1-2)[Gal(a1-3)]Gal(b1-4)GlcNAc(b1-2)Man(a1-6)]Man(b1-4)GlcNAc(b1-4)[Fuc(a1-6)]GlcNAc
# Summary of the method: as §1
# [7] = target: Fuc(a1-2)[Gal(a1-3)]Gal(b1-4)GlcNAc(b1-3)[Fuc(a1-2)[Gal(a1-3)]Gal(b1-4)GlcNAc(b1-6)]GalNAc
# Summary of the method: as §1
# [8] = target: Fuc(a1-2)[Gal(a1-3)]Gal(b1-4)[Fuc(a1-3)]GlcNAc
# Summary of the method: as §1
# [9] = target: Fuc(a1-2)[Gal(a1-3)]Gal(b1-4)[Fuc(a1-3)]GlcNAc(b1-3)GalNAc
# Summary of the method: as §1
# [10] = target: Fuc(a1-2)[GalNAc(a1-3)]Gal(b1-3)GalNAc(b1-3)Gal(a1-4)Gal(b1-4)Glc
# Summary of the method: as §1
# [11] = target: Fuc(a1-3)[Gal(b1-4)]GlcNAc(b1-2)Man
# Summary of the method: as §1
# [12] = target: Fuc(a1-4)GlcNAc
# Summary of the method: as §1
# [13] = target: Gal(a1-3)Gal(b1-4)[Fuc(a1-3)]GlcNAc
# Summary of the method: as §1
# [14] = target: Gal(a1-3)Gal(b1-4)[Fuc(a1-3)]GlcNAc(b1-2)Man(a1-3)[Gal(a1-3)Gal(b1-4)[Fuc(a1-3)]GlcNAc(b1-2)Man(a1-6)]Man(b1-4)GlcNAc(b1-4)GlcNAc
# Summary of the method: as §1
# [15] = target: Gal(a1-3)GalNAc
# Summary of the method: as §1
# [16] = target: Gal(a1-4)Gal(b1-4)GlcNAc(b1-2)Man(a1-3)[Gal(a1-4)Gal(b1-4)GlcNAc(b1-2)Man(a1-6)]Man(b1-4)GlcNAc(b1-4)GlcNAc
# Summary of the method: as §1
# [17] = target: Gal(a1-6)Glc
# Summary of the method: as §1
# [18] = target: Gal(b1-3)GalNAc(a1-3)[Fuc(a1-2)]Gal(b1-4)Glc
# Summary of the method: as §1
# [19] = target: Gal(b1-3)GlcNAc(b1-2)Man
# Summary of the method: as §1
# [20] = target: Gal(b1-3)GlcNAc(b1-2)[Gal(b1-3)GlcNAc(b1-6)]Man(a1-6)[Gal(b1-3)GlcNAc(b1-2)Man(a1-3)]Man(b1-4)GlcNAc(b1-4)GlcNAc
# Summary of the method: as §1
# [21] = target: Gal(b1-4)Gal
# Summary of the method: as §1
# [22] = target: Gal(b1-4)GalNAc(b1-3)[Fuc(a1-2)]Gal(b1-4)GlcNAc
# Summary of the method: as §1
# [23] = target: Gal(b1-4)GlcNAc(b1-2)[Gal(b1-4)GlcNAc(b1-4)]Man(a1-3)[Gal(b1-4)GlcNAc(b1-2)[Gal(b1-4)GlcNAc(b1-6)]Man(a1-6)]Man(b1-4)GlcNAc(b1-4)GlcNAc
# Summary of the method: as §1
# [24] = target: Gal(b1-4)GlcNAc(b1-3)Gal(b1-4)GlcNAc(b1-3)Gal(b1-4)GlcNAc(b1-2)Man(a1-3)[Gal(b1-4)GlcNAc(b1-3)Gal(b1-4)GlcNAc(b1-3)Gal(b1-4)GlcNAc(b1-2)Man(a1-6)]Man(b1-4)GlcNAc(b1-4)[Fuc(a1-6)]GlcNAc
# Summary of the method: as §1
# [25] = target: Gal(b1-4)GlcNAc(b1-3)Gal(b1-4)GlcNAc(b1-3)[Gal(b1-4)GlcNAc(b1-3)Gal(b1-4)GlcNAc(b1-6)]GalNAc
# Summary of the method: as §1
# [26] = target: Gal3S(b1-4)[Fuc(a1-3)]Glc6S
# Summary of the method: as §1
# [27] = target: Gal3S4S(b1-4)GlcNAc
# Summary of the method: as §1
# [28] = target: GalNAc(b1-4)Gal(b1-4)Glc
# Summary of the method: as §1
# [29] = target: GalNAc4S6S(b1-4)GlcNAc
# Summary of the method: as §1
# [30] = target: Glc(a1-6)Glc(a1-6)Glc(a1-6)Glc
# Summary of the method: as §1
# [31] = target: Glc(b1-4)Glc
# Summary of the method: as §1
# [32] = target: GlcNAc(a1-4)Gal(b1-4)GlcNAc
# Summary of the method: as §1
# [33] = target: GlcNAc(b1-2)Gal(b1-3)GalNAc
# Summary of the method: as §1
# [34] = target: GlcNAc(b1-2)Man(a1-3)[GlcNAc(b1-2)Man(a1-6)]Man(b1-4)GlcNAc(b1-4)GlcNAc
# Summary of the method: as §1
# [35] = target: GlcNAc(b1-3)Gal(b1-4)GlcNAc(b1-3)Gal(b1-4)GlcNAc(b1-2)[GlcNAc(b1-3)Gal(b1-4)GlcNAc(b1-3)Gal(b1-4)GlcNAc(b1-6)]Man(a1-6)[GlcNAc(b1-3)Gal(b1-4)GlcNAc(b1-3)Gal(b1-4)GlcNAc(b1-2)Man(a1-3)]Man(b1-4)GlcNAc(b1-4)[Fuc(a1-6)]GlcNAc
# Summary of the method: as §1
# [36] = target: GlcNAc(b1-3)[GlcNAc(b1-6)]GalNAc
# Summary of the method: as §1
# [37] = target: Man(a1-2)Man(a1-3)[Man(a1-6)]Man(a1-6)[Man(a1-2)Man(a1-3)]Man(b1-4)GlcNAc(b1-4)GlcNAc
# Summary of the method: as §1
# [38] = target: MurNAc(b1-4)GlcNAc
# Summary of the method: as §1
# [39] = target: Neu5Ac(a2-3)Gal
# Summary of the method: as §1
# [40] = target: Neu5Ac(a2-3)Gal(b1-3)GalNAc(b1-4)[Neu5Ac(a2-8)Neu5Ac(a2-3)]Gal(b1-4)Glc
# Summary of the method: as §1
# [41] = target: Neu5Ac(a2-3)Gal(b1-3)GlcNAc(b1-2)Man(a1-3)[Neu5Ac(a2-3)Gal(b1-3)GlcNAc(b1-2)Man(a1-6)]Man(b1-4)GlcNAc(b1-4)GlcNAc
# Summary of the method: as §1
# [42] = target: Neu5Ac(a2-3)Gal(b1-3)GlcNAc(b1-3)GalNAc
# Summary of the method: as §1
# [43] = target: Neu5Ac(a2-3)Gal(b1-3)[Fuc(a1-4)]GlcNAc(b1-3)Gal(b1-4)[Fuc(a1-3)]GlcNAc
# Summary of the method: as §1
# [44] = target: Neu5Ac(a2-3)Gal(b1-4)Glc
# Summary of the method: as §1
# [45] = target: Neu5Ac(a2-3)Gal(b1-4)GlcNAc(b1-3)Gal(b1-4)GlcNAc(b1-3)[Neu5Ac(a2-3)Gal(b1-4)GlcNAc(b1-3)Gal(b1-4)GlcNAc(b1-6)]GalNAc
# Summary of the method: as §1
# [46] = target: Neu5Ac(a2-3)Gal(b1-4)[Fuc(a1-3)]GlcNAc(b1-3)Gal(b1-4)[Fuc(a1-3)]GlcNAc(b1-3)Gal(b1-4)[Fuc(a1-3)]GlcNAc
# Summary of the method: as §1
# [47] = target: Neu5Ac(a2-3)Gal6S(b1-4)GlcNAc
# Summary of the method: as §1
# [48] = target: Neu5Ac(a2-3)[GalNAc(b1-4)]Gal(b1-4)Glc
# Summary of the method: as §1
# [49] = target: Neu5Ac(a2-3)[GalNAc(b1-4)]Gal(b1-4)GlcNAc(b1-3)GalNAc
# Summary of the method: as §1
# [50] = target: Neu5Ac(a2-6)Gal(b1-4)GlcNAc(b1-2)Man(a1-3)Man(b1-4)GlcNAc(b1-4)GlcNAc
# Summary of the method: as §1
# [51] = target: Neu5Ac(a2-6)GalNAc
# Summary of the method: as §1
# [52] = target: Neu5Ac(a2-8)Neu5Ac(a2-3)Gal(b1-3)GalNAc(b1-4)[Neu5Ac(a2-8)Neu5Ac(a2-3)]Gal(b1-4)Glc
# Summary of the method: as §1
# [53] = target: Neu5Gc(a2-3)Gal(b1-3)[Fuc(a1-4)]GlcNAc
# Summary of the method: as §1
binder,measurement,setting,value
B1,glycan array binding signal (z-score),[1],3.48
same,glycan array binding signal (z-score),[2],0.284
same,glycan array binding signal (z-score),[3],3.46
same,glycan array binding signal (z-score),[4],0.178
same,glycan array binding signal (z-score),[5],5.32
same,glycan array binding signal (z-score),[6],3.5
same,glycan array binding signal (z-score),[7],5.58
same,glycan array binding signal (z-score),[8],0.611
same,glycan array binding signal (z-score),[9],-0.176
same,glycan array binding signal (z-score),[10],-0.363
same,glycan array binding signal (z-score),[11],-0.35
same,glycan array binding signal (z-score),[12],4.01
same,glycan array binding signal (z-score),[13],-0.381
same,glycan array binding signal (z-score),[14],6.54
same,glycan array binding signal (z-score),[15],-0.309
same,glycan array binding signal (z-score),[16],4.23
same,glycan array binding signal (z-score),[17],0.863
same,glycan array binding signal (z-score),[18],-0.496
same,glycan array binding signal (z-score),[19],-0.592
same,glycan array binding signal (z-score),[20],1.66
same,glycan array binding signal (z-score),[21],3.25
same,glycan array binding signal (z-score),[22],-0.625
same,glycan array binding signal (z-score),[23],-0.667
same,glycan array binding signal (z-score),[24],-0.527
same,glycan array binding signal (z-score),[25],-0.06
same,glycan array binding signal (z-score),[26],0.707
same,glycan array binding signal (z-score),[27],-0.239
same,glycan array binding signal (z-score),[28],4.05
same,glycan array binding signal (z-score),[29],-0.147
same,glycan array binding signal (z-score),[30],1.1
same,glycan array binding signal (z-score),[31],-0.196
same,glycan array binding signal (z-score),[32],-0.41
same,glycan array binding signal (z-score),[33],-0.364
same,glycan array binding signal (z-score),[34],-0.12
same,glycan array binding signal (z-score),[35],-0.336
same,glycan array binding signal (z-score),[36],-0.05
same,glycan array binding signal (z-score),[37],-0.61
same,glycan array binding signal (z-score),[38],-0.464
same,glycan array binding signal (z-score),[39],-0.19
same,glycan array binding signal (z-score),[40],0.68
same,glycan array binding signal (z-score),[41],6.41
same,glycan array binding signal (z-score),[42],-0.226
same,glycan array binding signal (z-score),[43],-0.475
same,glycan array binding signal (z-score),[44],3.95
same,glycan array binding signal (z-score),[45],-0.335
same,glycan array binding signal (z-score),[46],-0.568
same,glycan array binding signal (z-score),[47],-0.532
same,glycan array binding signal (z-score),[48],-0.34
same,glycan array binding signal (z-score),[49],-0.355
same,glycan array binding signal (z-score),[50],-0.181
same,glycan array binding signal (z-score),[51],-0.32
same,glycan array binding signal (z-score),[52],0.342
same,glycan array binding signal (z-score),[53],0.48
